According to PubChem BioAssay (NCI):
Several values for one entry are separate records, joined by “and”; a condition that tells them apart may be missing. Equal entries are not always repeated. Compounds without any hit were thinned out: in the full panel of roughly 83,000, 20% have a hit.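 A percent growth of 40 corresponds to 60% growth inhibition; 0 means no net growth; -100 means all cells died. Active threshold: below 10.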 Values without a mark were called inactive. Activity calls are given as the source filed them.

Each molecule was assayed on MDA-MB-468 breast (assay: NCI-60 one-dose screen, 48 h (100 = growth as untreated, 0 = no growth, -100 = all killed)). Settings: 10 µM unless noted.

| Compound | growth |
| --- | --- |
| COc1ccc(/C=C2\COc3ccc(O)c(O)c3C2=O)cc1 | -8.03% (active) |
| Nc1nccc(OCCO)n1 | 107% |
| CCCCCCNc1nc(N2CCOCC2)c2[nH]c(NCCCCCC)nc2n1 | -76.7% (active) |
| C=C(C)[C@@H]1CC[C@]2(C(=O)N3CCCNCC3)CC[C@]3(C)[C@H](CC[C@@H]4[C@@]5(C)CCC(=O)C(C)(C)[C@@H]5CC[C@]43C)[C@@H]12 | 90.8% |
| CC(C)(C)OC(=O)N1CCN(c2ccc(N)cc2)C(=O)C1 | 111% |
| O=C(Cc1ccccc1)Nc1nnc(NC2CCN(c3nnc(NC(=O)Cc4ccccc4)s3)CC2)s1 | 125% |
| CC1(C)CN(CCNc2nccc(-c3c(-c4cccc(O)c4)nc4sccn34)n2)S(=O)(=O)N1 | 81% |
| C=C1C(=O)O[C@H]2[C@H]1CC/C(COC(=O)NCC(=O)Nc1ccc(OC)c(C(N)=O)c1O)=C\CC[C@@]1(C)O[C@@H]21 | 8.85% (active) |
| COc1cnc2c(c1)C(=O)c1c-2n(CCCN2CCNCC2)c(=O)c2cc([N+](=O)[O-])ccc12 | -74.8% (active) |
| O=C1c2cccnc2-c2nccc3c2c1nc1cc(Br)ccc13 | -54.6% (active) |
| COc1cccc(CNCCN2C(=O)c3ccc4c5c(ccc(c35)C2=O)C(=O)N(CCNCc2cccc(OC)c2)C4=O)c1 | 89.9% |
| Cc1nc2ccc(-n3ncc(C(=O)c4cc5ccccc5[nH]4)c3N)cc2[nH]1 | 68.2% |
| C#CCN(C)CCCOc1ccc(NCc2ccc(/C=C/C(=O)NO)cc2)cc1Cl | -47.6% (active) |
| CC1OC(n2c3ccccc3c3c4c(c5c6ccccc6[nH]c5c32)C(=O)N(CCN[C@@H]2CCC[C@H]2N)C4=O)CC(O)C1O (stereo not given in full) | -26.9% (active) |
| CN1CCN(C(=O)C(C)(C)c2ccc(C(=O)Nc3cn4cc(-c5ccncc5)ccc4n3)cc2)CC1 | -16.2% (active) |
| COc1ccc2c(O)c(/C=C3\N=Nc4ncccc43)oc2c1C[C@@H]1CCNC[C@H]1F | -52.9% (active) |
| O=C(CCc1nnc2sc(Cc3ccccc3Cl)nn12)c1nc2ccccc2[nH]1 | 84.5% |
| O=c1[nH]c(=O)n(C2C[C@@H](O)[C@@H](CO)O2)cc1F (stereo not given in full) | -3.59% (active) |
| COc1ccc2c(c1)cn1c3ccc(O)cc3nc(N)c21 | 14.2% |
| Cc1nc(Nc2cccc(NC(=O)Nc3ccc(Cl)cc3)c2)c2ccccc2n1 | 75% |
| O=C1C(Cl)=C(Nc2ccccc2)C(=O)C(Cl)=C1Nc1ccccc1 | 102% |
| C#CCN(C)CCCOc1ccc(NCc2ccc(C(=O)NO)cc2)cc1Cl | -5.18% (active) |
| CC1(C)OC(=O)C(=Cc2ccc(C#N)cc2)C(=O)O1 | 91.7% and 96.1% |
| c1cncc(CNc2ccccc2-c2nnc(Nc3ccc4c(c3)OCO4)o2)c1 | -1.51% (active) |
| COc1ccccc1CNCCN1C(=O)c2ccc3c4c(ccc(c24)C1=O)C(=O)N(CCNCc1ccccc1OC)C3=O | -92.8% (active) |
